Active and inactive are the calls of the source. The rule behind the calls is not given here.
System: Aerobactin synthetase IucA (Klebsiella pneumoniae hvKP1)
Test: IucA enzyme inhibition, primary screen, biochemical, Spectrum library (AID 1346200);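 note: 100% = wells without compound and 0% = wells lacking enzyme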
Details: malachite green pyrophosphate, A620, at 8 µM, hits give low values

| SMILES | activity remaining |
| --- | --- |
| CCCc1nc(C)c2c(=O)[nH]c(-c3cc(S(=O)(=O)N4CCN(CC)CC4)ccc3OCC)nn12 | 111% (inactive) |
| Cc1cc(NC(=O)C2=C(O)c3ccccc3S(=O)(=O)N2C)no1 | 94.1% (inactive) |
| COc1ccc(-c2cc(=O)c3c(O)cc(O[C@H]4O[C@H](CO[C@@H]5O[C@@H](C)[C@H](O)[C@@H](O)[C@H]5O)[C@@H](O)[C@H](O)[C@H]4O)cc3o2)cc1 | 101% (inactive) |
| COc1ccc(C(=O)c2ccccc2O)c(O)c1 | 107% (inactive) |
| COc1c(-c2coc3cc4c(cc3c2=O)CC(OC(C)=O)C(C)(C)O4)ccc2c1C=CC(C)(C)O2 (stereo not given) | 103% (inactive) |
| c1ccc2[nH]c(-c3cscn3)nc2c1 | 111% (inactive) |
| CC(=O)Oc1ccc2c(c1)CCC1C2CC[C@]2(C)C(=O)CCC12 (stereo not given in full) | 99.1% (inactive) |
| COc1ccc2c3c1O[C@H]1C[C@@H](O)C=C[C@@]31CCN(C)C2 | 103% (inactive) |
| C=NC(C(=O)NC1C(=O)N2C1SC(C)(C)C2C(=O)O)c1ccccc1 (stereo not given) | 110% (inactive) |
| O=C(CCBr)N1CCN(C(=O)CCBr)CC1 | 107% (inactive) |
| C[C@]12C=CC(=O)C=C1CCC1C2[C@@H](O)C[C@@]2(C)C1CC[C@]2(O)C(=O)COC(=O)CCC(=O)O (stereo not given in full) | 111% (inactive) |
| CCN1CCN(C(=O)NC(C(=O)NC2C(=O)N3C(C(=O)O)=C(CSc4nnnn4C)CSC23)c2ccc(O)cc2)C(=O)C1=O (stereo not given) | 125% (inactive) |
| CCCCC(CC)CN=C(N)NC(N)=NCCCCCCN=C(N)NC(N)=NCC(CC)CCCC (stereo not given) | 98.4% (inactive) |
| COc1cccc2c1CCC1=CC(=O)CC[C@@]12C | 111% (inactive) |
| COC(=O)c1c(OC)cc2c(c1C)Oc1c(Cl)c(OC(C)=O)c(Cl)c(C)c1C(=O)O2 | 98.6% (inactive) |
| COc1cc(OC)c2c(=O)c(-c3ccccc3)coc2c1 | 110% (inactive) |
| CCCCCC(=O)Cc1cc(O)cc(O)c1C(=O)Oc1cc(CC(=O)CCCCC)c(C(=O)O)c(OC)c1 | 106% (inactive) |
| O=C(COc1ccc(Cl)cc1)N1CCN(Cc2ccc3c(c2)OCO3)CC1 | 107% (inactive) |
| CC1(C)CC2C1CCC1(C)OC2(C)CCC1O (stereo not given) | 120% (inactive) |
| CC(C)c1c(O)ccc2c1CCC1C(C)(C)CCC[C@]21C (stereo not given in full) | 116% (inactive) |
| CC(=O)O[C@@H]1c2c(ccc3ccc(=O)oc23)OC(C)(C)[C@@H]1OC(=O)CC(C)C | 103% (inactive) |
| COc1ccc(NS(=O)(=O)c2ccc(N)cc2)nn1 | 111% (inactive) |
| O=c1cc(-c2cc(O)c(O)c(O)c2)oc2cc(O)cc(O)c12 | 101% (inactive) |
| CCOC(=O)NNc1nncc2ccccc12 | 118% (inactive) |
| CCCN(CCC)S(=O)(=O)c1ccc(C(=O)O)cc1 | 93.6% (inactive) |

— PubChem BioAssay
